Experiment [1] in a line: Nuclear factor erythroid 2-related factor 2/antioxidant responsive element (Nrf2/ARE) small molecule agonists: qHTS cell viability counter screen in human keratinocytes (AID 1919968; active = well fitted curve in the direction sought with a large enough effect in the repeat runs; an effect the other way counts as inactive or inconclusive; also: nearly all actives have a fitted effect of over 55% in size). The gist of the method:
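Fluorescence read-out from CellTiter-Fluor after 1 h at 37 C. Wells held HaCaT-derived ARE-luciferase reporter cells (1,500/well) treated 23 h with DMSO-dissolved compounds. Run in the same wells as the luciferase agonist read.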

Experiment [2] in a line: Nuclear factor erythroid 2-related factor 2/antioxidant responsive element (Nrf2/ARE) small molecule agonists: luciferase reporter gene qHTS assay in human keratinocytes (AID 1919969). Also: nearly all actives have a fitted effect of over 35% in size. Also: potency is read from the fitted curve at half-maximal effect. In general terms: In a reporter assay the amount or activity of a reporter protein is the signal.
Experiment [3] deals with Gonadotropin-releasing hormone receptor (Homo sapiens) (UniProt P30968). The experiment in a line: Human gonadotropin-releasing hormone receptor (GnRHR) small molecule agonists, calcium flux assay in GnRHR-HEK293 cells (AID 1920063). Also: nearly all actives have a fitted effect of over 35% in size. The method, boiled down:
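Calcium-dye fluorescence, Ex/Em=480/540, recorded every 1 sec over 3 min after compound addition to GnRHR-HEK293 cells. Cells had been seeded 18 hours earlier and dye-loaded for 1 hour at 37 C. Fifteen concentrations, triplicates.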
In general terms: Calcium flux is commonly read through the fluorescence of an indicator in the cells.

Experiment [4] addresses KiSS-1 receptor (Homo sapiens) (UniProt Q969F8). The experiment can be described thus: Human kisspeptin (KISS1R) small molecule agonists, calcium flux assay in KISS1R-HEK293 cells (AID 1920064; active = well fitted curve in the direction sought with a large enough effect in the repeat runs; an effect the other way counts as inactive or inconclusive). The gist of the method: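 Calcium flux read-out: kinetic fluorescence at Ex/Em=480/540, 1 s intervals over 3 min, after pin-tool compound addition to dye-loaded KISS1R-HEK293 cells. Fifteen concentrations, triplicates.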

Experiment [5] is described as follows: G protein-coupled receptor (GPCR) small molecule agonists, calcium flux assay: HEK293 wild type cell line counter screen (AID 1920065). The gist of the method:
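Agonist mode; 18 h seeding at 37 C, 1 h dye load at 37 C; compounds pinned from DMSO, ATP as positive control; kinetic fluorescence 480/540 nm, 3 min, 1 s reads; 15 concentrations, triplicate.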

A short description of experiment [6]: p53 small molecule agonists, cell-based qHTS assay with rat liver microsomes (AID 1963578). The method, boiled down: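 Fluorescence from a beta-lactamase reporter under a p53 response element was measured after cells had been incubated 16 h at 37 C with test compound and rat liver microsomes plus NADPH (0.5 mg/mL final each).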
(qHTS replaces the single test concentration by a dilution series.)

Experiment [7] can be described thus: p53 small molecule agonists, cell-based qHTS assay with human liver microsomes: qHTS cell viability counter screen (AID 1963579). Also: nearly all actives have a fitted effect of over 45% in size. The method, boiled down:
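Seed p53RE-bla cells at 4,000 per well; incubate 5 h at 37 C; add compound, human liver microsomes and NADPH; incubate 16 h at 37 C; add CellTiter-Glo; after 30 min at room temperature, read luminescence.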

The nature of experiment [8]: p53 small molecule agonists, cell-based qHTS assay with rat liver microsomes: qHTS cell viability counter screen (AID 1963580). Also: nearly all actives have a fitted effect of over 45% in size. The method, boiled down:
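Cytotoxicity counter screen: intracellular ATP read by CellTiter-Glo luminescence in the p53 reporter wells. HCT-116 p53RE-bla cells were treated for 16 h at 37 C alongside rat liver microsomes and NADPH, each 0.5 mg/mL final.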

Experiment [9] can be described thus: p53 small molecule agonists, cell-based qHTS assay: qHTS cell viability counter screen (AID 1963581). Also: nearly all actives have a fitted effect of over 45% in size. The gist of the method: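 Cytotoxicity read-out: ATP-based luminescence (CellTiter-Glo, 30 min RT) measured in the same wells as the p53 reporter assay, HCT-116 p53RE-bla cells, 16 h compound exposure at 37 C.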
Experiment [10] can be described thus: p53 small molecule agonists, cell-based qHTS assay (AID 1963582; active = well fitted activation curve with a large enough effect in the signal ratio in the repeat runs, not every such curve was filed as active; the % refers to the signal ratio). The method, boiled down:
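Fluorescence intensity read-out of a beta-lactamase reporter under a p53 response element. Cells were exposed to DMSO-dissolved compounds for 16 h at 37 C, then developed with FRET substrate for 2 h at RT.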

Experiment [11] deals with 5-hydroxytryptamine receptor 2A (Homo sapiens) (UniProt P28223). The experiment can be described thus: 5-hydroxytryptamine receptor 2A (HTR2A) small molecule antagonists, cell-based qHTS assay (AID 1963586). Also: nearly all actives have a fitted effect of over 45% in size. Also: potency is read from the fitted curve at half-maximal effect. The method, boiled down: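 CHO cells stably expressing human HTR2A were plated for 18 h at 37 C, then loaded with calcium dye for 1 h. Compounds were preincubated 5 min at room temperature before DOI (4 nM solution) was added. Kinetic fluorescence was read for 3 min.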
5-hydroxytryptamine receptor 2A (Homo sapiens), sequence (P28223 whole entry, looked up): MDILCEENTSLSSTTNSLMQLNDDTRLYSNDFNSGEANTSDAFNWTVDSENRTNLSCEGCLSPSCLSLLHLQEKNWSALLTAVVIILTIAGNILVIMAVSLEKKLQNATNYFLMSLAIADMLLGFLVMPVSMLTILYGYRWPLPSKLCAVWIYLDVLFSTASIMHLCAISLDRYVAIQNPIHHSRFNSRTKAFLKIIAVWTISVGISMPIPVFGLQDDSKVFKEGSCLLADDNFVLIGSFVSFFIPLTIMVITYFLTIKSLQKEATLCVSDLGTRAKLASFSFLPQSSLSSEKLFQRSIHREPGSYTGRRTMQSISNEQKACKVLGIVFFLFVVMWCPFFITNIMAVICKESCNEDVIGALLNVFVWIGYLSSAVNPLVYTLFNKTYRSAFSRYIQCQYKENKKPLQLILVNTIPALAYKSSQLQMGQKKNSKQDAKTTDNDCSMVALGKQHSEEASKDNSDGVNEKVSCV

For experiment [12] the target is unchanged. The experiment in a line: 5-hydroxytryptamine receptor 2A (HTR2A) small molecule agonists, cell-based qHTS assay (AID 1963587). Also: nearly all actives have a fitted effect of over 30% in size. The method, boiled down:
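Kinetic calcium-flux fluorescence (2 min, 1 sec intervals) after compound addition in agonist mode. HTR2A-CHO cells were cultured 18 h, then dye-loaded 1 h at 37 C.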

Experiment [13] has as its target Muscarinic acetylcholine receptor M1 (Homo sapiens) (UniProt P11229). The experiment can be described thus: Cholinergic receptor muscarinic 1 (CHRM1) small molecule antagonists, cell-based qHTS assay (AID 1963588). Also: nearly all actives have a fitted effect of over 40% in size. The gist of the method: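 Compounds were tested at 15 concentrations in three independent runs. Dye-loaded CHRM1-CHO cells were exposed 5 min at room temperature before stimulation by acetylcholine added at 50nM. Intracellular calcium was read kinetically on FDSS for 3 min.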

Experiment [14] can be described thus: cAMP Responsive Elements (CRE) small molecule agonists, cell-based qHTS assay (AID 1963590). The gist of the method: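 Beta-lactamase reporter readout: LiveBLAzer B/G FRET substrate, 2 h at room temperature, added after 3 h compound treatment of CRE-bla HEK 293T cells at 37 C/5% CO2.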
Experiment [15] can be described thus: cAMP Responsive Elements (CRE) small molecule antagonists, cell-based qHTS assay (AID 1963591; active = well fitted inhibition curve with a large enough effect in the signal ratio in the repeat runs, not every such curve was filed as active; the % refers to the signal ratio). The gist of the method: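 HEK293T CRE-bla; 18 h preincubation; compound pin-transfer; NKH477 0.25 uM final, 3 h, 37 C; LiveBLAzer FRET substrate 2 h RT.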
Experiment [16] has as its target Beta-2 adrenergic receptor (Homo sapiens) (UniProt P07550). The experiment in a line: Adrenergic beta2 receptor (ADRB2) small molecule antagonists, cell-based qHTS assay (AID 1963592). Also: series mostly up to about 92 µM; nearly all actives have a fitted effect of over 50% in size. The method, boiled down:
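Assay format: CHO-ADRB2 cells, 18-20hr seeding at 37C/5% CO2, then compound plus 1nM isoproterenol agonist mix for 0.5hr RT. Homogeneous time-resolved fluorescence cAMP detection after 1hr, expressed as 665/615 nm ratio.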

The target is the same in experiment [17]. The experiment can be described thus: Adrenergic beta2 receptor (ADRB2) small molecule agonists, cell-based qHTS assay (AID 1963593).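 Also: CHO cells stably overexpressing human ADRB2.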 The gist of the method:
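CHO cells stably over-expressing ADRB2 were plated overnight at 37C, then dosed with compounds plus a stimulation mix containing 100uM IBMX and 25uM Ro-20-1724 for 0.5hr at room temperature. cAMP was measured by HTRF competition, 1hr.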

Experiment [18] concerns the target D(2) dopamine receptor (Homo sapiens) (UniProt P14416). The experiment in a line: Dopamine D2 receptor (DRD2) small molecule agonists, cell-based qHTS assay (AID 1963594). Also: nearly all actives have a fitted effect of over 35% in size. The method, boiled down: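 cAMP accumulation in DRD2-HEK293 cells measured by HTRF after 1 h detection; compounds added 10 min before NKH477 (200nM […]) forskolin-analogue stimulation, 30 min at room temperature, with Ro20-1724 present at 0.1 mM final.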

Experiment [19] has the same target. The experiment in a line: Dopamine D2 receptor (DRD2) small molecule antagonists, cell-based qHTS assay (AID 1963595; active = well fitted inhibition curve with a large enough effect in the signal ratio in the repeat runs, with a control signal flat; the % refers to the signal ratio). The method, boiled down:
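Readout: HTRF cAMP, cAMP-d2 competing with cellular cAMP for anti-cAMP cryptate, read after 1 h. Cells: DRD2-HEK293. Conditions: 0.1 mM Ro20-1724, 12 nM quinpirole, 200 nM NKH477, 30 min RT.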

Experiment [20] concerns the target Muscarinic acetylcholine receptor M1 (Homo sapiens) (UniProt P11229). The experiment can be described thus: Cholinergic receptor muscarinic 1 (CHRM1) small molecule agonists, cell-based qHTS assay (AID 1963589). Also: nearly all actives have a fitted effect of over 35% in size. The gist of the method:
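Calcium flux read-out: kinetic fluorescence at 1 sec intervals after pin-tool compound addition to dye-loaded CHRM1-CHO cells (human M1). Agonist mode; 15 concentrations tested in triplicate independent runs.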

Unmarked numbers belong to inactive results. Results filed as inconclusive are left out. Activity calls are given as the source filed them. Unless noted, calls follow the shape of the full dose curve.
% is scaled to controls: 0 for no effect and ±100 for the full control effect.

Muscarinic acetylcholine receptor M1 (Homo sapiens), sequence (P11229 whole entry, looked up): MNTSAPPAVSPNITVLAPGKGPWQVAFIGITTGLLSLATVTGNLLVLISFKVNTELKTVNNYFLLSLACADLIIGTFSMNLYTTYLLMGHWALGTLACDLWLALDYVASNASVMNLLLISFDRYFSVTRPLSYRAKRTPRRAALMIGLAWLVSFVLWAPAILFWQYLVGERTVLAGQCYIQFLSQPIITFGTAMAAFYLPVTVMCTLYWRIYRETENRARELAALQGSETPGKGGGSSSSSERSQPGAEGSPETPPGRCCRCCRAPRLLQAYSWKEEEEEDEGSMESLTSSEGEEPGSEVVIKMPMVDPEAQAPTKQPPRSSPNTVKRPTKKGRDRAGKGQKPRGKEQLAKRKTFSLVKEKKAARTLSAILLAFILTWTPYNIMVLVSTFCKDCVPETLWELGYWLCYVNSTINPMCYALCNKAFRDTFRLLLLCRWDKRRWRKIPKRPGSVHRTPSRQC
KiSS-1 receptor (Homo sapiens), sequence (Q969F8 whole entry, looked up): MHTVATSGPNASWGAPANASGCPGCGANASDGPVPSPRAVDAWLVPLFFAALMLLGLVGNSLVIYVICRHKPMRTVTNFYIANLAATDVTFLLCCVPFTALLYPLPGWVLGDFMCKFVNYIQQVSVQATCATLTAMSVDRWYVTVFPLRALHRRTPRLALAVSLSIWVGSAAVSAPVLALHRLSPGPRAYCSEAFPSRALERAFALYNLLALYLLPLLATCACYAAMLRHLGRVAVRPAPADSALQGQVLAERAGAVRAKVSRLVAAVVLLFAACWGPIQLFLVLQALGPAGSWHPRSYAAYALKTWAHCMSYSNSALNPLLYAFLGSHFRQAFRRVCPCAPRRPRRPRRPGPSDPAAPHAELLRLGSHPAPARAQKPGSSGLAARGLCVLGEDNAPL
Gonadotropin-releasing hormone receptor (Homo sapiens), sequence (P30968 whole entry, looked up): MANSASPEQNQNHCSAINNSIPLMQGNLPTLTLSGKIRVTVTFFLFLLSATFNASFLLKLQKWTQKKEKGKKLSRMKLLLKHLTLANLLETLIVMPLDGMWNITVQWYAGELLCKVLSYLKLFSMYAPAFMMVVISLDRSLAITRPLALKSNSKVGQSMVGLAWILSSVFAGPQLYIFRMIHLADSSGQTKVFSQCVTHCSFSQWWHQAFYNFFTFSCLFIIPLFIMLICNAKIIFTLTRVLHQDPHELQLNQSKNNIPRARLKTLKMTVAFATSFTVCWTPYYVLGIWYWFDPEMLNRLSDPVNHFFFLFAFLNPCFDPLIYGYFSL
Beta-2 adrenergic receptor (Homo sapiens), sequence (P07550 whole entry, looked up): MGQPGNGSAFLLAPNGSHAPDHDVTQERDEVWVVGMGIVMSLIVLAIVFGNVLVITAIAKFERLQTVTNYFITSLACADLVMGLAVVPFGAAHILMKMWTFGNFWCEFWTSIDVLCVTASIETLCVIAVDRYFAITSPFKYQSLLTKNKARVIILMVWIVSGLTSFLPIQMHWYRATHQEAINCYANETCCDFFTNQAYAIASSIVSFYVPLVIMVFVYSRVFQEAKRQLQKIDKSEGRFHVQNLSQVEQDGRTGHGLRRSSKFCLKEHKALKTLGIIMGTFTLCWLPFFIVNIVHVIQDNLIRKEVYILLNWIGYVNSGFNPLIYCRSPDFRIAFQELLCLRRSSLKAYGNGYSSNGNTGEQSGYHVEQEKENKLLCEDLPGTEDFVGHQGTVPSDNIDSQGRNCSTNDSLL
D(2) dopamine receptor (Homo sapiens), sequence (P14416 whole entry, looked up): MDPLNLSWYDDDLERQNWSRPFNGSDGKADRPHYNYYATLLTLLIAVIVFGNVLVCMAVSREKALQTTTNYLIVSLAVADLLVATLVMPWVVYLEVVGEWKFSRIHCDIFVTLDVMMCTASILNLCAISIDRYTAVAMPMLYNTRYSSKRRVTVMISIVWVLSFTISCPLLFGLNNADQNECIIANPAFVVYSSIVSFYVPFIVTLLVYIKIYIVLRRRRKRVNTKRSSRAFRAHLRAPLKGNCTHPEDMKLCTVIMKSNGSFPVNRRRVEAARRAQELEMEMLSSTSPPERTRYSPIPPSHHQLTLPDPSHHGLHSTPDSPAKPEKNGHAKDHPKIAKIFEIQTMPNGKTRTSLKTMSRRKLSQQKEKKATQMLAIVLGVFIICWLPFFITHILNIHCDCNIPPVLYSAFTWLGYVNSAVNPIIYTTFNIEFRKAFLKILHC

For the compound `CCOc1cc(OP(=S)(OC)OC)nc(CC)n1`, the Potency result in experiment [1], in experiment [2], in experiment [3], in experiment [4], in [5] and in experiment [6] was “inactive” in each case. In addition, the Potency result in experiment [7], in [8], in [9], in experiment [10], in [11] and in [12] was “inactive” each time. In addition, the Potency result in experiment [13], in [14], in experiment [15], in experiment [16], in experiment [17] and in experiment [18] was “inactive” in each case. Besides, the Potency entry in experiment [19] was “inactive”.
`Clc1c(Cl)c(Cl)c(Cl)c(Cl)c1Cl`: the activity change, negative = cytotoxicity in [1] was 1.8% [at 8.39 µM]; in experiment [7], -8.08% [at 5.99 µM]; in [8], 3.81% [at 5.99 µM]; in [9], 19.3% [at 5.99 µM]. In addition, in experiment [2], the activity, positive = activation is 1.26% [at 8.39 µM]. In addition, in experiment [3], the activity change is -0.0134% [at 5.22 µM, stronger effect = higher value]. In addition, the activation in experiment [4] is 2.59% [at 6.97 µM]; in [5] it was 0.0562% [at 5.23 µM]; in experiment [6] it was -0.077% [at 5.99 µM]; in experiment [12] it was -3.36% [at 7.02 µM]; in experiment [20], 0.839% [at 6.97 µM]; in experiment [14], 0.371% [at 8.39 µM]. Besides, the activation in experiment [17] is 15.9% [at 8.39 µM]; in experiment [18] it was -1.37% [at 8.39 µM]. Further, the activity, negative = inhibition was 3.79% [at 5.62 µM] in experiment [11] and 4.33% [at 5.58 µM] in experiment [13]. The activity change, negative = inhibition in [15] is -9.17% [at 8.39 µM]; in experiment [16], -5.22% [at 8.39 µM]; in experiment [19], -2.06% [at 8.38 µM].
Take `NP(N)(=O)NC(=O)c1ccc(F)cc1`: the Potency result in experiment [1], in experiment [2], in [3], in [4], in experiment [5] and in experiment [8] was “inactive” in each case. Further, the Potency result in experiment [9], in [10], in experiment [12], in experiment [13], in experiment [20] and in experiment [14] was “inactive” in each case. Further, the Potency result in experiment [15], in experiment [16], in [18] and in experiment [19] was “inactive” each time.
For `CCCCCCCCBr`, the Potency result in [1], in experiment [2], in [3], in [4], in [5] and in [6] was “inactive” in each case. Besides, the Potency result in [7], in experiment [8], in experiment [9], in experiment [10], in [11] and in experiment [12] was “inactive” each time. Besides, the Potency result in experiment [13], in [20], in [14], in experiment [15], in experiment [16] and in [18] was “inactive” each time. Moreover, in [19], the Potency entry is “inactive”.
Regarding `ClC(Cl)Br`, the Potency result in [1], in [2], in [3], in experiment [4], in [5] and in [7] was “inactive” each time. Also, the Potency result in experiment [8], in experiment [9], in experiment [11], in experiment [12], in [13] and in [20] was “inactive” each time. The Potency result in experiment [14], in experiment [15], in experiment [16], in experiment [17], in [18] and in [19] was “inactive” throughout.
Take `COP(=O)(OC)O/C(=C/Cl)c1cc(Cl)c(Cl)cc1Cl`: the Potency result in [1], in [3], in experiment [4], in experiment [5], in experiment [7] and in experiment [8] was “inactive” each time. Moreover, the Potency result in [9], in experiment [10], in experiment [12], in experiment [13], in experiment [20] and in [14] was “inactive” in each case. Further, the Potency result in experiment [16] and in [19] was “inactive” each time. The Potency was 51.3 µM (active) in experiment [2] and 15.8 µM (active) in experiment [11].

The values are drawn from PubChem BioAssay (Tox21).
